Out of some 5,500 compounds screened, about 2,000 (36%) were called active. About 18% were inconclusive and are not listed. No stated cut-off is given here; in the data, active means normalized growth mostly below about 0.91 (no sharp cut-off); inconclusive means no clear call, values can overlap the other calls; inactive means mostly above about 0.92. The list shows a part of the results.
Experiment: chemical genetic growth profiling, strain panel (AID 1159580);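 further: tested at 20 µM; growth read once vehicle control cultures reached saturation at 30 °C; 1 = growth at the plate median or of vehicle wells; lower values mean less growth of the strain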
Settings: growth OD

Measured: normalized growth

COc1cc2c3cc1Oc1cc(ccc1O)C[C@@H]1c4c(cc(OC)c(O)c4Oc4ccc(cc4)C[C@@H]3N(C)CC2)CC[N+]1(C)C
inactive: S. cerevisiae deletion strains, locus YKL009W, strain mrt4, active compounds read low 1.04 | S. cerevisiae deletion strains, locus YKL068W, active compounds read low 0.997 | S. cerevisiae deletion strains, locus YKL085W, strain MDH1 (second series), active compounds read low 0.988 | S. cerevisiae deletion strains, locus YKL085W, strain MDH1, active compounds read low 0.988 | S. cerevisiae deletion strains, locus YKL160W, strain elf1, active compounds read low 1.04 | S. cerevisiae deletion strains, locus YKL190W, strain CNB1, active compounds read low 1.01 | S. cerevisiae deletion strains, locus YKR001C, strain vps1, active compounds read low 1.01 | S. cerevisiae deletion strains, locus YKR026C, strain gcn3, active compounds read low 1 | S. cerevisiae deletion strains, locus YKR091W, strain srl3, active compounds read low 0.999 | S. cerevisiae deletion strains, locus YLL001W, strain dnm1, active compounds read low 1.04 | S. cerevisiae deletion strains, locus YLL026W, active compounds read low 1.01 | S. cerevisiae deletion strains, locus YLL041C, strain sdh2, active compounds read low 1 | S. cerevisiae deletion strains, locus YLR027C, strain aat2, active compounds read low 1.02 | S. cerevisiae deletion strains, locus YLR039C, strain RIC1, active compounds read low 1.09 | S. cerevisiae deletion strains, locus YLR058C, strain SHM2, active compounds read low 1.01 | S. cerevisiae deletion strains, locus YLR102C, strain apc9, active compounds read low 1 | S. cerevisiae deletion strains, locus YLR113W, strain HOG1, active compounds read low 0.996 | S. cerevisiae deletion strains, locus YLR221C, strain rsa3, active compounds read low 0.966 | S. cerevisiae deletion strains, locus YLR258W, strain gsy2, active compounds read low 0.988 | S. cerevisiae deletion strains, locus YLR262C, strain YPT6 (second series), active compounds read low 1.04 | S. cerevisiae deletion strains, locus YLR262C, strain YPT6, active compounds read low 1.06 | S. cerevisiae deletion strains, locus YLR268W, strain sec22, active compounds read low 1.04 | S. cerevisiae deletion strains, locus YLR320W, strain mms22, active compounds read low 0.967 | S. cerevisiae deletion strains, locus YLR330W, strain CHS5, active compounds read low 1.01 | S. cerevisiae deletion strains, locus YLR342W, strain FKS1 (second series), active compounds read low 0.999 | S. cerevisiae deletion strains, locus YLR342W, strain FKS1, active compounds read low 1.02 | S. cerevisiae deletion strains, locus YLR357W, strain rsc2, active compounds read low 0.958 | S. cerevisiae deletion strains, locus YLR370C, strain arc18, active compounds read low 1.01 | S. cerevisiae deletion strains, locus YLR371W, strain rom2, active compounds read low 1.01 | S. cerevisiae deletion strains, locus YLR384C, strain iki3, active compounds read low 1 | S. cerevisiae deletion strains, locus YLR418C, strain cdc73, active compounds read low 0.986 | S. cerevisiae deletion strains, locus YML016C, strain PPZ1, active compounds read low 1.01 | S. cerevisiae deletion strains, locus YML032C, strain rad52, active compounds read low 0.981 | S. cerevisiae deletion strains, locus YML120C, strain ndi1, active compounds read low 1.03 | S. cerevisiae deletion strains, locus YML124C, strain tub3, active compounds read low 0.999 | S. cerevisiae deletion strains, locus YMR058W, strain fet3, active compounds read low 1 | S. cerevisiae deletion strains, locus YMR078C, strain ctf18, active compounds read low 1.01 | S. cerevisiae deletion strains, locus YMR125W, strain sto1, active compounds read low 0.993 | S. cerevisiae deletion strains, locus YMR129W, active compounds read low 0.98 | S. cerevisiae deletion strains, locus YMR205C, strain PFK2, active compounds read low 1.03 | S. cerevisiae deletion strains, locus YMR223W, strain ubp8, active compounds read low 0.994 | S. cerevisiae deletion strains, locus YMR231W, strain pep5, active compounds read low 0.993 | S. cerevisiae deletion strains, locus YMR307W, strain GAS1, active compounds read low 1.06 | S. cerevisiae deletion strains, locus YNL067W, strain RPL9B, active compounds read low 1.04 | S. cerevisiae deletion strains, locus YNL071W, strain lat1, active compounds read low 0.969 | S. cerevisiae deletion strains, locus YNL128W, strain TEP1, active compounds read low 1.02 | S. cerevisiae deletion strains, locus YNL183C, strain NPR1, active compounds read low 0.948 | S. cerevisiae deletion strains, locus YNL209W, strain ssb2, active compounds read low 0.982 | S. cerevisiae deletion strains, locus YNL233W, strain BNI4, active compounds read low 1.03 | S. cerevisiae deletion strains, locus YNL248C, strain rpa49, active compounds read low 0.926 | S. cerevisiae deletion strains, locus YNL250W, strain rad50, active compounds read low 1.01 | S. cerevisiae deletion strains, locus YNL271C, strain bni1, active compounds read low 1.01 | S. cerevisiae deletion strains, locus YNL298W, strain CLA4, active compounds read low 1 | S. cerevisiae deletion strains, locus YNL307C, strain MCK1, active compounds read low 1.01 | S. cerevisiae deletion strains, locus YNL322C, strain KRE1 (second series), active compounds read low 0.984 | S. cerevisiae deletion strains, locus YNL322C, strain KRE1, active compounds read low 0.999 | S. cerevisiae deletion strains, locus YNR049C, strain mso1, active compounds read low 0.99 | S. cerevisiae deletion strains, locus YNR052C, strain pop2, active compounds read low 1.01 | S. cerevisiae deletion strains, locus YOL006C, strain TOP1, active compounds read low 1.1 | S. cerevisiae deletion strains, locus YOL012C, strain htz1 0.91 | S. cerevisiae deletion strains, locus YOL147C, strain pex11, active compounds read low 0.995 | S. cerevisiae deletion strains, locus YOR001W, strain rrp6, active compounds read low 1.02 | S. cerevisiae deletion strains, locus YOR061W, strain CKA2, active compounds read low 1.01 | S. cerevisiae deletion strains, locus YOR069W, strain VPS5, active compounds read low 1.01 | S. cerevisiae deletion strains, locus YOR070C, strain gyp1, active compounds read low 0.993 | S. cerevisiae deletion strains, locus YOR080W, strain dia2, active compounds read low 1.01 | S. cerevisiae deletion strains, locus YOR083W, strain WHI5, active compounds read low 1.01 | S. cerevisiae deletion strains, locus YOR106W, strain vam3, active compounds read low 1.03 | S. cerevisiae deletion strains, locus YOR136W, strain idh2, active compounds read low 1 | S. cerevisiae deletion strains, locus YOR144C, strain elg1, active compounds read low 0.993 | S. cerevisiae deletion strains, locus YOR184W, strain ser1, active compounds read low 1.01 | S. cerevisiae deletion strains, locus YOR231W, strain MKK1, active compounds read low 0.996 | S. cerevisiae deletion strains, locus YOR265W, strain rbl2, active compounds read low 0.999 | S. cerevisiae deletion strains, locus YOR270C, strain vph1, active compounds read low 0.985 | S. cerevisiae deletion strains, locus YOR290C, strain snf2, active compounds read low 0.946 | S. cerevisiae deletion strains, locus YOR316C, strain cot1, active compounds read low 1 | S. cerevisiae deletion strains, locus YPL051W, strain arl3, active compounds read low 1.01 | S. cerevisiae deletion strains, locus YPL055C, strain LGE1, active compounds read low 1.04 | S. cerevisiae deletion strains, locus YPL078C, strain atp4, active compounds read low 1.04 | S. cerevisiae deletion strains, locus YPL106C, strain sse1, active compounds read low 0.937 | S. cerevisiae deletion strains, locus YPL240C, strain hsp82, active compounds read low 1 | S. cerevisiae deletion strains, locus YPL256C, strain CLN2, active compounds read low 0.99 | S. cerevisiae deletion strains, locus YPR119W, strain clb2, active compounds read low 1 | S. cerevisiae deletion strains, locus YPR141C, strain kar3, active compounds read low 1.01 | S. cerevisiae deletion strains, locus YPR163C, strain tif3, active compounds read low 0.992 | S. cerevisiae deletion strains, locus YPR167C, strain met16, active compounds read low 0.999 | S. cerevisiae deletion strains, strain wtn01, active compounds read low 1.01 | S. cerevisiae strains, strain wild type, active compounds read low 1.01

Source: PubChem BioAssay AID1159580 (chemical genetic matrix, 2015)
